# From paper PMC7862700, “An all-to-all approach to the identification of sequence-specific readers for epigenetic DNA modifications on cytosine”
# Legend:
# Test in all cases: DAPPL (digital affinity profiling via proximity ligation, sequencing); 10 mM Tris-HCl pH 7.5, 50 mM NaCl, 1 mM DTT, 4% glycerol, room temperature, 30 min; GST-TFs on glutathione beads, 16-mer random dsDNA library, 0.1% formaldehyde crosslink after washing; high values mean tight binding
# [1] = target: T1, FEV (Homo sapiens, UniProt Q99581 1-238); conditions: protein: recombinant; tags: N-terminal GST; dsDNA, one strand shown
# T1 sequence: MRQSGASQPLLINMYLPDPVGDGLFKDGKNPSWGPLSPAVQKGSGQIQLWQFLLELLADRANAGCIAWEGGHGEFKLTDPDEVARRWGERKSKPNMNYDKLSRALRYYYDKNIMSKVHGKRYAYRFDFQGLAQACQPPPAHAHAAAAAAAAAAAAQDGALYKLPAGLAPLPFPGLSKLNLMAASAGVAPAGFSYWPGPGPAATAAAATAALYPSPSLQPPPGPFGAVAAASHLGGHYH
# Procedure, shortened: (§1)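 Binding signal is each hexamer's read frequency for a factor divided by its frequency in the tag-only sample. The factors were GST-fused human transcription factors from yeast, captured on glutathione beads, DNA-barcoded and pooled with that sample. Pools were incubated with 200 nmole of a random double-stranded 16-mer DNA library in Tris/NaCl/DTT/glycerol buffer at room temperature for 30 min, then washed, crosslinked with 0.1% formaldehyde, proximity-ligated with BsaI/T4 ligase (1 h, 37 °C), PCR-amplified and sequenced on an Illumina NextSeq500.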
# [2] = target: ETV5 (Homo sapiens, UniProt P41161 1-510); conditions: protein: recombinant; tags: N-terminal GST; dsDNA, one strand shown
# Procedure, shortened: as §1
# [3] = target: HSF1 (Homo sapiens, UniProt Q00613 1-529); conditions: protein: recombinant; tags: N-terminal GST; chain copies: 3; dsDNA, one strand shown
# Procedure, shortened: as §1
# [4] = target: T2, SPIC (Homo sapiens, UniProt Q8N5J4 1-248); conditions: protein: recombinant; tags: N-terminal GST; dsDNA, one strand shown
# T2 sequence: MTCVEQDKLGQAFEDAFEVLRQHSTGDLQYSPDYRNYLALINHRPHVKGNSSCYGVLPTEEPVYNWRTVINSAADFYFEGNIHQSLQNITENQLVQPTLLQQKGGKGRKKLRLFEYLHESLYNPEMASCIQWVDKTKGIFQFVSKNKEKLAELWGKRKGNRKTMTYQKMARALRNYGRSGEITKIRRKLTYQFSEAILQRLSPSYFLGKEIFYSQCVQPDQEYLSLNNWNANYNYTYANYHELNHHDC
# Procedure, shortened: as §1
# [5] = target: ELF4 (Homo sapiens, UniProt Q99607 1-663); conditions: protein: recombinant; tags: N-terminal GST; dsDNA, one strand shown
# Procedure, shortened: as §1
# [6] = target: T3, ELK4 (Homo sapiens, UniProt P28324-2 1-405); conditions: protein: recombinant; tags: N-terminal GST; dsDNA, one strand shown
# T3 sequence: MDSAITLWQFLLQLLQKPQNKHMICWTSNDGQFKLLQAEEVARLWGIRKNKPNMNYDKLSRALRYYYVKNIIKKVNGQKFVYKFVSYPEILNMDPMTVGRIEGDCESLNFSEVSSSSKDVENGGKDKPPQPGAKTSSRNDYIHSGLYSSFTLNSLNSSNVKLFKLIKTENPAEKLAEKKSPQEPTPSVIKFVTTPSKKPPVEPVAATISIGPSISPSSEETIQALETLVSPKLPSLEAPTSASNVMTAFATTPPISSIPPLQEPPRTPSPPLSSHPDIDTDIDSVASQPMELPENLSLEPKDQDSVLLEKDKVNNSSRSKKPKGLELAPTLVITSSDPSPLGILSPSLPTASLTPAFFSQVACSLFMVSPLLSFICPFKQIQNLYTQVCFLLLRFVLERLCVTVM
# Procedure, shortened: as §1
# [7] = target: T4, ETV2 (Homo sapiens, UniProt O00321 1-342); conditions: protein: recombinant; tags: N-terminal GST; dsDNA, one strand shown
# T4 sequence: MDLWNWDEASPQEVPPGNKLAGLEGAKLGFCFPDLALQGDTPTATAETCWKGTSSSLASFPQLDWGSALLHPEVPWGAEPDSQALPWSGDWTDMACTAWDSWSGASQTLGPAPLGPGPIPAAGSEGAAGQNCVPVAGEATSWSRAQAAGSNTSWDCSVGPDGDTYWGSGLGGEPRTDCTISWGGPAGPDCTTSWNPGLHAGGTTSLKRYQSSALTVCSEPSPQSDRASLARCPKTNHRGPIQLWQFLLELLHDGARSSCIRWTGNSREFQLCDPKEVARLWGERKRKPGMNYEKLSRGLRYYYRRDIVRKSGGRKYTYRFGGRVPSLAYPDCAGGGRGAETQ
# Procedure, shortened: as §1
# [8] = target: T5, ELF3 (Homo sapiens, UniProt P78545 1-371); conditions: protein: recombinant; tags: N-terminal GST; dsDNA, one strand shown
# T5 sequence: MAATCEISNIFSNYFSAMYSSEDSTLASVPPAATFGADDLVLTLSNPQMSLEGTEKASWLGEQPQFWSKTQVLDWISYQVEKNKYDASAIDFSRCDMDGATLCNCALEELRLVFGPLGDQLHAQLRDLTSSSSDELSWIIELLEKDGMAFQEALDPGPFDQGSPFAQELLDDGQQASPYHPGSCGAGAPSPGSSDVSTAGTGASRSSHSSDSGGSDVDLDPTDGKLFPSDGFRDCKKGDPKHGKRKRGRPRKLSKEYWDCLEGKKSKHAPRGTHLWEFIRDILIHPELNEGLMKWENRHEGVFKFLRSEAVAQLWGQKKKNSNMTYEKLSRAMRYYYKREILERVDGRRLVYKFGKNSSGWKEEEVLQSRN
# Procedure, shortened: as §1
# [9] = target: CRX (Homo sapiens, UniProt O43186 1-299); conditions: protein: recombinant; tags: N-terminal GST; dsDNA, one strand shown
# Procedure, shortened: as §1
# Sequence of ETV5 (P41161 whole entry): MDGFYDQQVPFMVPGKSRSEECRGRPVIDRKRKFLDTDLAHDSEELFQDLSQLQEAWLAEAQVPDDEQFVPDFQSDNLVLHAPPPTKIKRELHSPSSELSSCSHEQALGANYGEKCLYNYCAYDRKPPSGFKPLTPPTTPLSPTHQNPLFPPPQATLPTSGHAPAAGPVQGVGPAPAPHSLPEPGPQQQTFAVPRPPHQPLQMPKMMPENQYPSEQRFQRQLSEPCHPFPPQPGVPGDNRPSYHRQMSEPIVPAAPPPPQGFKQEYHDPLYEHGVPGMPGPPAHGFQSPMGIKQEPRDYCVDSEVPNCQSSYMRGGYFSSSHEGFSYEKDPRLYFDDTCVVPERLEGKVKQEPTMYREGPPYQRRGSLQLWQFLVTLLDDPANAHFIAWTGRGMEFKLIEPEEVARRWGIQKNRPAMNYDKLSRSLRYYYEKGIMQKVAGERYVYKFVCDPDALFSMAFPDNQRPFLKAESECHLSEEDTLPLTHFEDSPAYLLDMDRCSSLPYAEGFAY
# Sequence of HSF1 (Q00613 whole entry): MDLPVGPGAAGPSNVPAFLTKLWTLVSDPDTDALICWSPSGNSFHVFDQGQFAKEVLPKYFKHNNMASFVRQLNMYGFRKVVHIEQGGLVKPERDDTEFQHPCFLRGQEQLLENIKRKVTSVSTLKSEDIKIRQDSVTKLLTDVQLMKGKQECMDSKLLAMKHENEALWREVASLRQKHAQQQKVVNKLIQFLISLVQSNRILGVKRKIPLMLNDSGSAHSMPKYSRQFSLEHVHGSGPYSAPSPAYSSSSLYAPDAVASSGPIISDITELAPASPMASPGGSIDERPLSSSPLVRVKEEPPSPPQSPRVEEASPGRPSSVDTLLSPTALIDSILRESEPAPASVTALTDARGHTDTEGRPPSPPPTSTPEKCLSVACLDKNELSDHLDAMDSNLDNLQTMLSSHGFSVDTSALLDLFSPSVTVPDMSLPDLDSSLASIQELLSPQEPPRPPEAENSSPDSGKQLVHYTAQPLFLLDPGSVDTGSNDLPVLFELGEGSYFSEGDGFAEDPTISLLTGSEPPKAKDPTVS
# Sequence of CRX (O43186 whole entry): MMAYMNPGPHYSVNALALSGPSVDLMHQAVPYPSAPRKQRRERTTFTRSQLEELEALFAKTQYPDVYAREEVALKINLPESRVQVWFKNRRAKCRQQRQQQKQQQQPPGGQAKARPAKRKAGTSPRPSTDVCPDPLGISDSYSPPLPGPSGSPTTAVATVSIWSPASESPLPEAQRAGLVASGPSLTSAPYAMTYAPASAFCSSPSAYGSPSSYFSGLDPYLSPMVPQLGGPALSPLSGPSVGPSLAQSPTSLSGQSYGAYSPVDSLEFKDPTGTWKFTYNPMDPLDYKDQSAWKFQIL
# Sequence of ELF4 (Q99607 whole entry): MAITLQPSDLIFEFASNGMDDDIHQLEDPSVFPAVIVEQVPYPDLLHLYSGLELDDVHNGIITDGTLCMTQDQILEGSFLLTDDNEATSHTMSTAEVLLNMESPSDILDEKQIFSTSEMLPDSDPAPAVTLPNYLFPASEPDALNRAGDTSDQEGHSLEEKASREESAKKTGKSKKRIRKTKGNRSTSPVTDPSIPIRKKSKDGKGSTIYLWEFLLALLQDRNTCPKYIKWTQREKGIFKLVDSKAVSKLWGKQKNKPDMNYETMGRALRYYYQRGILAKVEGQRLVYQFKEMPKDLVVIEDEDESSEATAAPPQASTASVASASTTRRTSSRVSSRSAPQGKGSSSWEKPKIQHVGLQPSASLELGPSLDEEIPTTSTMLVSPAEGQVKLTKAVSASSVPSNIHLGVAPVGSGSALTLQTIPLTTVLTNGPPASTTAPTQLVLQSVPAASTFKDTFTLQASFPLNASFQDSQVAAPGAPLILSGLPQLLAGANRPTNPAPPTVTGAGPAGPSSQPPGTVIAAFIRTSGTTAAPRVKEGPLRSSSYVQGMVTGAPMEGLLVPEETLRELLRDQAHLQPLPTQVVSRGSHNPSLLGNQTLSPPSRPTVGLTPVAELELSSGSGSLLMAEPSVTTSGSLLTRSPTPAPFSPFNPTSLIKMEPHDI
sequence,measurement,setting,value
CCTAAA,binding signal,[1],"1.27 fold enrichment (6-mer frequency, TF over GST control)"
same,binding signal,[2],"1.33 fold enrichment (6-mer frequency, TF over GST control)"
same,binding signal,[3],"1.37 fold enrichment (6-mer frequency, TF over GST control)"
same,binding signal,[4],"1.32 fold enrichment (6-mer frequency, TF over GST control)"
same,binding signal,[5],"1.35 fold enrichment (6-mer frequency, TF over GST control)"
same,binding signal,[6],"1.29 fold enrichment (6-mer frequency, TF over GST control)"
same,binding signal,[7],"1.25 fold enrichment (6-mer frequency, TF over GST control)"
same,binding signal,[8],"1.4 fold enrichment (6-mer frequency, TF over GST control)"
same,binding signal,[9],"1.61 fold enrichment (6-mer frequency, TF over GST control)"
